{"source": "PubChem BioAssay (NCATS)", "note": "Records with an inconclusive call do not appear. Calls of active or inactive are those of the source. Calls come from the whole dose curve; tested in HEK293 reporter line."}
{"experiment": "qHTS for Inhibitors of the Functional Ribonucleoprotein Complex (vRNP) of Lassa (LASV) Arenavirus: LASV Primary Screen - GLuc reporter signal (AID 1347082); note: nearly all actives have a fitted effect of over 60% in size; note: potency is the fitted concentration of half-maximal effect; for activity change, negative = inhibition: % is set by controls: 0 for no effect and ±100 for the full control effect", "settings": "LASV minigenome vRNP, Gaussia luciferase reporter; series mostly up to 57.5 µM; activity change, negative = inhibition: at the top concentration"}
{"compound": "C/C=C(\\C)C(=O)N[C@@H](c1ccccc1)[C@@H](O)C(=O)O[C@H]1C[C@@]2(O)[C@@H](OC(=O)c3ccccc3)C3[C@](C)(C(=O)[C@H](O)C(=C1C)C2(C)C)[C@@H](O)C[C@H]1OC[C@@]31OC(C)=O", "note": "(stereo not given in full)", "activity change, negative = inhibition": "-37.7% (inactive)"}
{"compound": "COC(/C(C)=C/C=C/C(C)=C/c1coc(C)n1)C(C)C1CC(O)C2(C)OC2C=CC(C)C2CC(CC(=O)O2)CC2OC2C(=O)O1", "note": "(stereo not given)", "activity change, negative = inhibition": "6.14% (inactive)"}
{"compound": "CC(C)c1c(C(=O)Nc2ccccc2)c(-c2ccccc2)c(-c2ccc(F)cc2)n1CC[C@H](O)C[C@@H](O)CC(=O)O", "activity change, negative = inhibition": "-29.4% (inactive)"}
{"compound": "C=C1C(=O)O[C@@H]2C[C@@H](C)[C@H]3C=CC(=O)[C@]3(O)C[C@@H]12", "activity change, negative = inhibition": "-25.8% (inactive)"}
{"compound": "CC(C)c1oc(=O)cc2c1[C@@H](O)[C@H]1OC(=O)[C@@]3(C)CC[C@@H](O)[C@@]2(C)C13", "note": "(stereo not given in full)", "Potency": "5.62 µM (active)"}
{"compound": "CC(=O)O[C@@]12CO[C@@H]1C[C@H](O)[C@@]1(C)C(=O)[C@H](O)C3=C(C)[C@@H](O)C[C@@](O)([C@@H](OC(=O)c4ccccc4)C12)C3(C)C", "note": "(stereo not given in full)", "activity change, negative = inhibition": "-6.75% (inactive)"}
{"compound": "COc1ccc(C2CC(=O)c3c(O)cc(O)cc3O2)cc1O", "note": "(stereo not given)", "activity change, negative = inhibition": "-10.5% (inactive)"}
{"compound": "CN(C(=O)c1ccc(F)cc1C(F)(F)F)C1CCN(c2nnc(-c3ccnn3C)c3ccccc23)CC1", "activity change, negative = inhibition": "-27.1% (inactive)"}
{"compound": "O=c1ccn([C@@H]2O[C@H](COP(=O)(O)O)[C@@H](O)[C@H]2O)c(=O)[nH]1", "activity change, negative = inhibition": "-3.26% (inactive)"}
{"compound": "C=C1C(=O)[C@@]23[C@H](O)C[C@@H]4C(C)(C)CC[C@H](O)[C@]4(C)[C@@H]2C[C@H](O)[C@@H]1[C@H]3O", "Potency": "8.91 µM (active)"}
{"compound": "Oc1ccc([C@@H]2Oc3ccc(O)cc3[C@@H]3CCC[C@@H]32)cc1", "activity change, negative = inhibition": "-37% (inactive)"}
{"compound": "CO[C@H]1[C@@H](O)[C@@H](C)O[C@H](O[C@H]2[C@H](Oc3cccc4c(O)c5c(=O)oc6ccc(C)c7c(=O)oc(c34)c5c67)O[C@H](C)[C@H](O)[C@@H]2O)[C@@H]1O", "activity change, negative = inhibition": "-4.65% (inactive)"}
{"compound": "CCCn1c(=O)c2[nH]c(-c3cnn(Cc4cccc(C(F)(F)F)c4)c3)nc2n(CC)c1=O", "activity change, negative = inhibition": "-8.77% (inactive)"}
{"compound": "CC=CC(=O)N(CC)c1ccccc1C", "activity change, negative = inhibition": "22.9% (inactive)"}
{"compound": "COc1ccc([C@@H]2CC(=O)c3c(O)cc(O[C@@H]4O[C@H](CO)[C@@H](O)[C@H](O)[C@H]4OC4O[C@@H](C)[C@H](O)[C@@H](O)[C@H]4O)cc3O2)cc1O", "note": "(stereo not given in full)", "activity change, negative = inhibition": "-0.678% [at 24.7 µM] (inactive)"}
{"compound": "CC(=O)O[C@@]12CO[C@@H]1C[C@H](OC1OCC(O)C(O)C1O)[C@@]1(C)C(=O)[C@H](O)C3=C(C)[C@@H](OC(=O)[C@H](O)[C@@H](NC(=O)c4ccccc4)c4ccccc4)C[C@@](O)([C@@H](OC(=O)c4ccccc4)C12)C3(C)C", "note": "(stereo not given in full)", "activity change, negative = inhibition": "8.54% (inactive)"}
{"compound": "COc1cc([C@@H]2c3cc4c(cc3C[C@H]3COC(=O)[C@@H]32)OCO4)cc(OC)c1O", "activity change, negative = inhibition": "-3.99% (inactive)"}
{"compound": "CC(=O)c1ccc[nH]1", "activity change, negative = inhibition": "-19.6% [at 115 µM] (inactive)"}
{"compound": "CON=C(C(=O)N[C@@H]1C(=O)N2C(C(=O)O)=C(CSC(=O)c3ccco3)CS[C@H]12)c1csc(N)n1", "activity change, negative = inhibition": "-3.53% (inactive)"}
{"compound": "CC(=O)O[C@@H]1CC[C@@]2(C)[C@H](C1)[C@H](OC(C)=O)C[C@@H]1[C@@H]2C[C@H]2[C@@H]3CN4C[C@H](C)CC[C@H]4[C@H](C)[C@H]3CC[C@@]12O", "activity change, negative = inhibition": "5.17% [at 24.7 µM] (inactive)"}
{"compound": "COc1cc(/C=C/C(=O)c2ccc(O)cc2O)ccc1O", "activity change, negative = inhibition": "5.2% (inactive)"}
{"compound": "Oc1ccc(C2CCN(c3ccnc4ccccc34)CC2)cc1O", "Potency": "15.3 µM (active)"}
{"compound": "CNCCCCc1cnc(C)c2[nH]c3ccccc3c12", "activity change, negative = inhibition": "-10.6% (inactive)"}
{"compound": "CCOC(=O)C1=C(C)NC(C)=C(C(=O)OCC)C1c1c(F)c(F)c(F)c(F)c1F", "activity change, negative = inhibition": "-30.3% (inactive)"}
{"compound": "CC(C)OC(=O)CCCC=CC[C@@H]1[C@H](C=C[C@@H](O)COc2cccc(C(F)(F)F)c2)[C@H](O)C[C@@H]1O", "Potency": "38.5 µM (active)"}
{"compound": "CO[C@H]1O[C@@H]2O[C@@]3(C)CC[C@@H]4[C@@H](C)CC[C@@H]([C@H]1C)[C@@]24OO3", "activity change, negative = inhibition": "-8.89% (inactive)"}
{"compound": "COc1ccc(C2COc3cc(O)ccc3C2)c(OC)c1O", "note": "(stereo not given)", "activity change, negative = inhibition": "-32.3% (inactive)"}
{"compound": "CC(C)(O)CC[C@@H](O)[C@](C)(O)[C@H]1CC[C@@]2(O)C3=CC(=O)[C@@H]4C[C@@H](O)[C@@H](O)C[C@]4(C)[C@@H]3CC[C@]12C", "activity change, negative = inhibition": "1.21% (inactive)"}
{"compound": "C[C@]12CC[C@H](O)C[C@H]1CC[C@@H]1C2CC[C@]2(C)[C@@H](C3=CC(=O)OC3)[C@@H](O)C[C@]12O", "note": "(stereo not given in full)", "Potency": "6.31 µM (active)"}
{"compound": "COc1ccc(-c2cc(=O)c3c(O)cc(O)c(-c4cc(-c5cc(=O)c6c(O)cc(OC)cc6o5)ccc4OC)c3o2)cc1", "activity change, negative = inhibition": "9.52% [at 24.7 µM] (inactive)"}
